The source of these data is PubChem BioAssay (NCI).

Some test systems named below: BT-549 breast; MDA-MB-435 melanoma; SW-620 colon; MCF7 breast; HCT-116 colon; HCC-2998 colon; KM12 colon; T-47D breast.
What all share (assay): NCI-60 one-dose screen, 48 h (100 = growth as untreated, 0 = no growth, -100 = all killed)
What all share (settings): 10 µM unless noted

The panel holds about 83,000 compounds, 20% with a hit somewhere; the sample as a whole holds those more often.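 Growth was measured after 48 h exposure to one concentration of compound in 96-well plates. Values under 10 count as active.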 A number with no mark means an inactive call. Calls of active or inactive are those of the source.

As to `COc1cc(C2CC(=O)c3ccccc3N2)cc(OC)c1OC` (configuration not stated), the growth in the assay on BT-549 breast is 104%; with MDA-MB-435 melanoma, 105%; in the assay with SW-620 colon, 100%; in the assay with MCF7 breast it was 96.8%; with HCT-116 colon, 104%; in the assay on HCC-2998 colon it was 109%. Moreover, the growth in the assay with KM12 colon was 99.6%.

For `COc1ccc(CN2c3ccccc3Oc3ccccc32)cc1F`, the growth in the assay with T-47D breast is 58.1%; with MDA-MB-435 melanoma it was -0.932% (active); in the assay on SW-620 colon, 33.6%; in the assay on MCF7 breast, 42.7%; with HCT-116 colon, 31.1%; with KM12 colon, 40.7%.

Take `CC(C)CSc1nc(N)nc2c1ncn2C1OC(CO)C(O)C1O` (configuration not stated): the growth in the assay on T-47D breast is 106%; with MDA-MB-435 melanoma, 91%; in the assay with SW-620 colon, 94.4%; in the assay with MCF7 breast, 99.5%; with HCC-2998 colon, 102%; with KM12 colon, 96.7%.

On to `COc1ccc(C2Nc3c(c(C(C)(C)C)nn3-c3ccccc3)C(=O)CS2)cc1` (configuration not stated), for which the growth with T-47D breast was 96.5%; with MDA-MB-435 melanoma it was 106%; with SW-620 colon it was 107%; in the assay with MCF7 breast, 92.9%; with HCT-116 colon it was 97.7%; in the assay with HCC-2998 colon, 102%. In the assay on KM12 colon, the growth is 98.2%.

Consider `c1ccc(-c2cc3n4c(-c5ccccc5)nn(-c5ccccc5)c4cnc-3n2)cc1`, for which the growth with T-47D breast is 54.2%; in the assay on MDA-MB-435 melanoma it was 60.4%; with SW-620 colon, 52.2%; in the assay on MCF7 breast it was 50.6%; in the assay on HCT-116 colon, 30.9%; with HCC-2998 colon, 83.9%. The growth with KM12 colon is 70.6%.

Turning to `CC(=O)Oc1ccc(Cl)cc1CN(C(C)=O)C1CCCCC1`, the growth in the assay with T-47D breast is 104%; in the assay on MDA-MB-435 melanoma, 115%; in the assay with SW-620 colon it was 105%; with MCF7 breast, 97.6%; in the assay with HCT-116 colon, 102%; with HCC-2998 colon, 99.4%. Moreover, the growth in the assay with KM12 colon was 112%.

For `Cn1c(NCCc2ccc(O)c(O)c2)nc2c1c(=O)n(Cc1ccc(Br)cc1)c(=O)n2C`, the growth is 53.3% in the assay on T-47D breast; 79% in the assay with MDA-MB-435 melanoma; 81.4% in the assay with SW-620 colon; 80% in the assay on MCF7 breast; 67.4% in the assay with HCT-116 colon; 94% in the assay with HCC-2998 colon. Besides, in the assay on KM12 colon, the growth was 76%.

For the compound `COc1ccc(C(=O)/C=C/c2cccnc2Nc2cc(OC)c(OC)c(OC)c2)cc1`, the growth with T-47D breast was 44.1%; with MDA-MB-435 melanoma, 2.91% (active); in the assay on SW-620 colon, -42.5% (active); in the assay with MCF7 breast, 12.9%; in the assay with HCT-116 colon, 13.7%; in the assay on HCC-2998 colon it was 22.9%. In the assay with KM12 colon, the growth was 14%.

For `N#Cc1nnn(-c2ccc(S(N)(=O)=O)cc2)c1NCC(=O)c1ccccc1`, the growth in the assay with T-47D breast is 95.4%; with MDA-MB-435 melanoma it was 91.8%; in the assay with SW-620 colon, 97.2%; with MCF7 breast, 93.3%; in the assay with HCT-116 colon, 95%; in the assay on HCC-2998 colon it was 112%. The growth with KM12 colon was 99.4%.

Regarding `O=C1C=C(O)C(=O)C(CC2=C(O)C(=O)C=C(O)C2=O)=C1O`, the growth in the assay on T-47D breast is 104%; in the assay with MDA-MB-435 melanoma it was 100%; in the assay on SW-620 colon it was 97.8%; in the assay on MCF7 breast, 105%; in the assay with HCT-116 colon it was 106%; in the assay with HCC-2998 colon, 97.2%. Also, the growth in the assay on KM12 colon is 104%.

On to `CCOC(=O)c1cc(C(=O)c2ccc(O)c(O)c2)n2ccc(-c3ccn4c(C(=O)c5ccc(O)c(O)c5)cc(C(=O)OCC)c4c3)cc12`, for which the growth in the assay with T-47D breast is 77.4%; in the assay with MDA-MB-435 melanoma it was 99.9%; with SW-620 colon it was 96.1%; in the assay with MCF7 breast, 99.1%; with HCT-116 colon it was 98.2%; in the assay on HCC-2998 colon, 104%. For the same compound, the growth with KM12 colon is 97%.

For the compound `COc1ccc(Nc2c3c4c(cccc4[nH]c2=O)C(=O)c2ccccc2-3)cc1`, the growth with T-47D breast was 75.6%; with MDA-MB-435 melanoma, -52.4% (active); with SW-620 colon, 19%; in the assay with MCF7 breast it was 0.568% (active); with HCT-116 colon, 4.08% (active); in the assay on HCC-2998 colon it was -5.28% (active). Also, the growth in the assay on KM12 colon was -36.2% (active).

For the compound `C/C1=C\CC[C@@]2(C)O[C@H]2[C@H]2OC(=O)C(CN3CCN(CC4C(=O)O[C@H]5[C@H]4CC/C(C)=C/CC[C@@]4(C)O[C@@H]54)CC3)[C@@H]2CC1` (some centres not stated), the growth with T-47D breast was 81.5%; with MDA-MB-435 melanoma, 89.1%; with SW-620 colon, 86.3%; in the assay on MCF7 breast it was 74.4%; in the assay with HCT-116 colon, 88%; with KM12 colon it was 98.5%.

As to `Nc1ccc(S(=O)(=O)O)c2ccc(N=Nc3ccc(N=Nc4ccc(S(=O)(=O)O)cc4)c4ccccc34)c(O)c12`, the growth in the assay on T-47D breast is 124%; in the assay on MDA-MB-435 melanoma it was 122%; with SW-620 colon it was 93.5%; with MCF7 breast, 101%; in the assay with HCT-116 colon, 99.4%; in the assay on HCC-2998 colon, 105%. Further, the growth in the assay with KM12 colon was 99%.

With `O=c1nc2oc3ccc4ccccc4c3cc-2s1`, the growth with T-47D breast was 12.6%; with MDA-MB-435 melanoma, -58.5% (active); with SW-620 colon it was 20.8%; in the assay on MCF7 breast it was 19.3%; in the assay on HCT-116 colon it was 21.1%; in the assay on HCC-2998 colon, 51.4%. For the same compound, the growth in the assay on KM12 colon is 19.5%.
